This note sets out measurements from PubChem BioAssay (EPA / NIEHS).

For test [1], the target named is human Serotonin, 5-Hydroxytryptamine Receptor 6 (5HT6), HTR6 (gene 3362) (UniProt P50406). Kind of test: NVS_GPCR_h5HT6: NovaScreen (NVS) G Protein-Coupled Receptor Assay for human Serotonin, 5-Hydroxytryptamine Receptor 6 (5HT6) (AID 2283253). The procedure: NVS_GPCR_h5HT6 is a biochemical, single-readout assay that uses extracted gene-proteins from HEK293 in a cell-free assay. Measurements were taken 1 hour after chemical dosing in a 96-well plate.NVS_GPCR_h5HT6 is one of one assay component(s) measured or calculated from the NVS_GPCR_h5HT6 assay. It is designed to make measurements of radioligand binding, a form of binding reporter, as detected with scintillation counting signals by Filter-based radiodetection technology.Data from the assay component NVS_GPCR_h5HT6 was analyzed into 1 assay endpoint. This assay endpoint, NVS_GPCR_h5HT6, was analyzed in the positive analysis fitting direction relative to DMSO as the negative control and baseline of activity. Using a type of binding reporter, loss-of-signal activity can be used to understand changes in the binding as they relate to the gene HTR6. Furthermore, this assay endpoint can be referred to as a primary readout, because the performed assay has only produced 1 assay endpoint. To generalize the intended target to other relatable targets, this assay endpoint is annotated to the gpcr intended target family, where the subfamily is rhodopsin-like receptor.
Binding assays used specific radioligands (tritiated, iodinated) with non-radioactive competitive displacement ligands in agonist or antagonist protocols (as indicated) and various reference compounds and inhibitors to titrate specific binding to receptors and transporters. Most enzyme assays (CYPs, kinases, phosphatases, proteases, HDACs) used recombinant protein and specific substrates (fluorescence mostly, some colorimetric and radioactive) and inhibitors, followed by a biochemical separation of substrate and product. All assays for the biochemical HTS were initially run in duplicate at a single concentration (10 uM for CYP450 assays and 25 uM for all others). […] Each assay was run with positive and negative controls, and concurrent controls on every plate. The follow-up (secondary) screen tested active chemical-pairs in concentration series, as well as a few additional assays not tested in the primary screen, some selected negative inactives, and several cases re-run in the concentration series for confirmatory purposes.

The target of test [2] is human Adenosine A1 Receptor (AdoRA1), ADORA1 (gene 134) (UniProt P30542). Description: NVS_GPCR_hAdoRA1: NovaScreen (NVS) G Protein-Coupled Receptor Assay for human Adenosine A1 Receptor (AdoRA1) (AID 2283254). An outline of the steps:
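Membranes from human cortical tissue were incubated with radioligand and test chemical for 1 hour, then filtered and counted. Activity was taken as signal loss relative to DMSO, screened at 25 uM in duplicate before concentration-response follow-up.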

For test [3], the target named is human Adenosine A2a Receptor (AdoRA2a), ADORA2A (gene 135) (UniProt P29274). Description: NVS_GPCR_hAdoRA2a: NovaScreen (NVS) G Protein-Coupled Receptor Assay for human Adenosine A2a Receptor (AdoRA2a) (AID 2283256). An outline of the steps:
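HEK293-derived receptor preparation, radioligand displacement, 1.5 h, filtration + scintillation read. Loss of bound signal scored vs DMSO. Single-point 25 uM in duplicate first, then concentration-response for actives.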

Test [4] addresses human Serotonin, 5-Hydroxytryptamine Receptor 5A (5HT5A), HTR5A (gene 3361) (UniProt P47898). Kind of test: NVS_GPCR_h5HT5A: NovaScreen (NVS) G Protein-Coupled Receptor Assay for human Serotonin, 5-Hydroxytryptamine Receptor 5A (5HT5A) (AID 2283251). An outline of the steps:
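Membranes from HEK293 cells, radioligand binding read by filtration and scintillation after 1 h. Single-concentration duplicate testing at 25 uM, then concentration-response for actives; positive-direction fitting relative to DMSO.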

Test [5] has as its target guinea pig Opioid, Kappa 1 Receptor (OpiateK), OPRK1 (gene 100135587) (UniProt P41144). Kind of test: NVS_GPCR_gOpiateK: NovaScreen (NVS) G Protein-Coupled Receptor Assay for guinea pig Opioid, Kappa 1 Receptor (OpiateK) (AID 2283252).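 Also: active means reduced radioligand binding relative to DMSO.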 An outline of the steps:
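Radioligand binding to kappa opioid receptor in guinea pig cerebellar membranes, read by filtration and scintillation at 2 h. Compounds first tested in duplicate at 25 uM, then actives in concentration series; signal loss fitted against DMSO.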

The test system of test [6] is guinea pig Muscarinic, Peripheral (Mperiperal) Receptor, Non-selective Binding, gene 100379235. Description: NVS_GPCR_gMPeripheral_NonSelective: NovaScreen (NVS) G Protein-Coupled Receptor Assay for guinea pig Muscarinic, Peripheral (Mperiperal) Receptor, Non-selective Binding (AID 2283250). An outline of the steps: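 Screened in duplicate at 25 uM, hits retested in concentration series to 50 uM max, using bladder membrane radioligand displacement from guinea pig. Filtration and scintillation counting 1 h post-dose, fitted relative to DMSO.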

The target of test [7] is human Adrenergic, Alpha 2c Receptor (Adra2C), ADRA2C (gene 152) (UniProt P18825). Kind of test: NVS_GPCR_hAdra2C: NovaScreen (NVS) G Protein-Coupled Receptor Assay for human Adrenergic, Alpha 2c Receptor (Adra2C) (AID 2283259). An outline of the steps:
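Screened first in duplicate at 25 uM, with actives then run as concentration series. Membranes from Sf9 cells were exposed for 1 h, and displacement of radioligand was counted after filtration, using DMSO as baseline.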

Records with an inconclusive call do not appear. Activity calls are given as the source filed them. The calls were made as follows: active = hit-call score of the fitted dose curve at least 0.9, where 1 is the maximum; inconclusive = response in the unintended direction; inactive = score below 0.9.

human Adenosine A2a Receptor (AdoRA2a), ADORA2A (gene 135), sequence (P29274 whole entry, looked up): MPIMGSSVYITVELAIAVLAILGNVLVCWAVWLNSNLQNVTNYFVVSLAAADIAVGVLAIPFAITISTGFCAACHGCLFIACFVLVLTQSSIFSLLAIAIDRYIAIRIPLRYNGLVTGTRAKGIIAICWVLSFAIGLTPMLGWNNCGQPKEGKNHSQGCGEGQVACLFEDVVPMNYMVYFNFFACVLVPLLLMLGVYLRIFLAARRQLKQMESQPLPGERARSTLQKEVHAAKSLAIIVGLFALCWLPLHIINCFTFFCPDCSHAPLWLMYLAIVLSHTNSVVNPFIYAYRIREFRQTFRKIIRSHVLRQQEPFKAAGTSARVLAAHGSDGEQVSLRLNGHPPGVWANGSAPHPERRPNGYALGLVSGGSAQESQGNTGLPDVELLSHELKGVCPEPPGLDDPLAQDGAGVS
human Serotonin, 5-Hydroxytryptamine Receptor 6 (5HT6), HTR6 (gene 3362), sequence (P50406 whole entry, looked up): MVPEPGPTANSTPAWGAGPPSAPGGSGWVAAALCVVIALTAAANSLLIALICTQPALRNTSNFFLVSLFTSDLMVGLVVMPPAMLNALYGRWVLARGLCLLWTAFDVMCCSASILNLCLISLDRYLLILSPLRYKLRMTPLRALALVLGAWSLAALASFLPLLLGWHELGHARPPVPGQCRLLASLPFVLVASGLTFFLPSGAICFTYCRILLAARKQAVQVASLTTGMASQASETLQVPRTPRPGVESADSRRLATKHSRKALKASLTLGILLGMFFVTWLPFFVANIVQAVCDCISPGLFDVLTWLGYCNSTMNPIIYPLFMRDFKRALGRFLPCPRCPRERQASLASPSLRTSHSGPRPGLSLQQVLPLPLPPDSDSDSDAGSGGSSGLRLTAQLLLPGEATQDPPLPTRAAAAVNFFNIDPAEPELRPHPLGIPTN
guinea pig Opioid, Kappa 1 Receptor (OpiateK), OPRK1 (gene 100135587), sequence (P41144 whole entry, looked up): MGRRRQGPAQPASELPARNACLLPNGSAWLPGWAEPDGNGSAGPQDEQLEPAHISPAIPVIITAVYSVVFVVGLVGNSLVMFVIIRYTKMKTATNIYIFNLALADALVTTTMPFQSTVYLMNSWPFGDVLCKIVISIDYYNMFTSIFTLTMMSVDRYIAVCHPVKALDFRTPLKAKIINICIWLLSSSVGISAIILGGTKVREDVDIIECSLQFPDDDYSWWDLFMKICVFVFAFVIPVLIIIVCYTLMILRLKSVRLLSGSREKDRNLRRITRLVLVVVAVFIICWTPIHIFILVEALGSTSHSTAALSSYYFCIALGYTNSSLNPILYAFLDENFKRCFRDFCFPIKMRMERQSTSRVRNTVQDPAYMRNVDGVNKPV
human Serotonin, 5-Hydroxytryptamine Receptor 5A (5HT5A), HTR5A (gene 3361), sequence (P47898 whole entry, looked up): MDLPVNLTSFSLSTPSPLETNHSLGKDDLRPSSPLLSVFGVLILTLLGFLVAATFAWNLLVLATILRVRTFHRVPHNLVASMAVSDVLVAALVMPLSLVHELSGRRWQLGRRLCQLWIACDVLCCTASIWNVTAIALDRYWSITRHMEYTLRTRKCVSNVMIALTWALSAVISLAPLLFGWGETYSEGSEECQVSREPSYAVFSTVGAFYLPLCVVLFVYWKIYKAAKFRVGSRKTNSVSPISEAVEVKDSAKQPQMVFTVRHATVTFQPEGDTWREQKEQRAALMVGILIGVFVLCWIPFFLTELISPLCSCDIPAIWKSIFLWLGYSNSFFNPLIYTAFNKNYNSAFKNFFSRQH
human Adenosine A1 Receptor (AdoRA1), ADORA1 (gene 134), sequence (P30542 whole entry, looked up): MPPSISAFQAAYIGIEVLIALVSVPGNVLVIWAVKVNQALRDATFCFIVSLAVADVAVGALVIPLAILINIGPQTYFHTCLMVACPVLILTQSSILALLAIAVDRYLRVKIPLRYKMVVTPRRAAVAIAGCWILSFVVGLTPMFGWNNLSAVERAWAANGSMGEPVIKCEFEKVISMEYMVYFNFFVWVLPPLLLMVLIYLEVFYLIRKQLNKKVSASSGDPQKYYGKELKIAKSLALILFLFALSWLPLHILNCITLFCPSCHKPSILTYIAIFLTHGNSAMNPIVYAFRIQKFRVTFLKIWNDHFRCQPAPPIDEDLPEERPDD
human Adrenergic, Alpha 2c Receptor (Adra2C), ADRA2C (gene 152), sequence (P18825 whole entry, looked up): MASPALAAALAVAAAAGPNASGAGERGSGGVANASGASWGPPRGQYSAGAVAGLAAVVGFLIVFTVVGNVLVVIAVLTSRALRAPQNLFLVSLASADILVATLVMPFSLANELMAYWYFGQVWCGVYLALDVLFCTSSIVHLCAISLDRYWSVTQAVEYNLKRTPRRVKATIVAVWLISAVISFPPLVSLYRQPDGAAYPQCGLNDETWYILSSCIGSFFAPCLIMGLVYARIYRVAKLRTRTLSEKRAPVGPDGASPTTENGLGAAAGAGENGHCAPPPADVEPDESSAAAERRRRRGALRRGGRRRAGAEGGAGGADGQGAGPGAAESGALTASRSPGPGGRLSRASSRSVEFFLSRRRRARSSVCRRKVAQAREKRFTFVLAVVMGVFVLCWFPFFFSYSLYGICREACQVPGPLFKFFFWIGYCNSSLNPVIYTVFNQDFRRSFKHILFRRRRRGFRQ

Regarding `CC(C)N(C(=O)SCC(Cl)=C(Cl)Cl)C(C)C`, in test [1], the compound was called inactive.

The AC50 is the concentration giving half of the maximal activity seen. For `CSc1nc(NC(C)C)nc(NC(C)C)n1`, the results for the AC50 in test [2] and in test [3] were 3.54 µM (active) and 4.59 µM (active), respectively.

For `CNC(=O)Oc1cccc2c1OC(C)(C)O2`, the compound was called inactive in test [4].

Consider `CCOP(=O)(NC(C)C)Oc1ccc(SC)c(C)c1` (stereo not given), for which the AC50 in test [5] is 16.3 µM (active).

Take `C=C(C)[C@H]1Cc2c(ccc3c2O[C@@H]2COc4cc(OC)c(OC)cc4[C@@H]2C3=O)O1`: the compound was classed as inactive in test [4]. In addition, the AC50 in test [1] is 1.13 µM (active).

`O=c1ccc(=O)[nH][nH]1`: the compound was called inactive in test [4].

As for `CCOC(=O)COc1cc(-c2nn(C)c(OC(F)F)c2Cl)c(F)cc1Cl`, the result in test [6] was inactive.

With `CCCOCC(=Nc1ccc(Cl)cc1C(F)(F)F)n1ccnc1`, the call in test [5] was inactive.

As to `O=C(O)c1cc(Oc2ccc(C(F)(F)F)cc2Cl)ccc1[N+](=O)[O-]`, the compound was classed as inactive in test [4]. The AC50 in test [3] is 7.71 µM (active).

On to `CCC(=O)Nc1ccc(Cl)c(Cl)c1`, for which the AC50 in test [1] is 7.47 µM (active); in test [3], 10 µM (active).

Take `CCOC(=O)CC(SP(=O)(OC)OC)C(=O)OCC` (stereo not given): the call in test [6], in test [2] and in test [3] was inactive.

For `Cc1ccn2nc(S(=O)(=O)Nc3c(F)cccc3F)nc2n1`, the compound was called inactive in test [6].

As to `CC(COc1ccc(Oc2ccccc2)cc1)Oc1ccccn1` (stereo not given), the compound was classed as inactive in test [4].

Take `O=[N+]([O-])c1cc(C(F)(F)F)c(Cl)c([N+](=O)[O-])c1Nc1ncc(C(F)(F)F)cc1Cl`: the half-maximal activity concentration (AC50) in test [3] was 6.87 µM (active).

On to `COP(=O)(OC)OC(Br)C(Cl)(Cl)Br` (stereo not given), for which the values for the concentration at half-maximal activity (AC50) in test [5] and in test [1] were 33.3 µM (active) and 9.88 µM (active), respectively.

Consider `C#CCC1=C(C)C(OC(=O)C2C(C=C(C)C)C2(C)C)CC1=O` (stereo not given), for which the result in test [2] was inactive.

As for `CC(Oc1cccc(Cl)c1)C(=O)O` (stereo not given), the compound was called inactive in test [4].

`C[N+]1(C)CCCCC1`: in test [7], the result was inactive.
